# Bioassay records from PubChem.
# Shn3 3UTR inh – reduces Shn3 3'UTR luciferase signal in osteoblasts; AID 588674; inhibition, % at 12.5 µM; actives 0.52% (n = 360,000); Clone20 osteoblast Shn3 3'UTR firefly luciferase, 24 h;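 active means mean inhibition of at least 75% with every replicate also reaching 75%; inconclusive means mean inhibition at least 75% but some replicate below; inactive means mean inhibition below 75%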;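 further: 0% = median of neutral control wells and 100% = pilot-screen positive control compound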
# Gli-Sufu antag – antagonists of Gli-Sufu signaling; Sufu-KO-LIGHT fibroblasts, Gli luciferase reporter luminescence; inhibition, % at 5 µM; actives 0.74% (n = 340,000);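 active means inhibition above about 55%, limit read from the data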;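 further: 0% = DMSO-treated cells and 100% = wells with medium but no cells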
# 697 NFkB inh – lowers PMA/ionomycin-induced NF-kB signal in 697 B cells; 697 B-cell NF-kB luciferase reporter, 16 h; actives 0.33% (n = 330,000); AID 435022; inhibition, % at 4 µM; in the data active means inhibition above about 35%
# TAG inh – inhibitors of triacylglycerol accumulation | inhibition, % at 12.5 µM | actives 0.66% (n = 230,000) | H9c2 cells, Nile Red lipid (TAG) fluorescence; cells loaded with 200 µM oleic acid;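 active means pattern-corrected inhibition of lipid staining of at least 50% with the nuclear-stain viability signal not falling by more than 50%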;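 further: 0% = DMSO wells and 100% = triacsin C control wells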
# aSyn 5UTR inh – MLPCN primary screen, SNCA 5' untranslated region; AID 1813; inhibition, % (tested at 7.5 µM); actives 0.82% (n = 300,000); alpha-synuclein 5'UTR reporter, inhibitor activity; in the data active means inhibition above about 60%; inconclusive means no clear call, values can overlap the other calls;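 further: H4 neuroglioblastoma cells stably carrying SNCA 5'UTR luciferase fusion; 0% = DMSO wells and 100% = positive control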
# Jurkat NFkB inh – lowers PMA/ionomycin-induced NF-kB signal in Jurkat cells; PMA/ionomycin-induced NF-kB luciferase reporter, luminescence; inhibition, % at 4 µM; actives 0.53% (n = 330,000); AID 435003; in the data active means inhibition above about 50%
# Active calls of the source: *; ? = inconclusive; / = not tested or not shown. Hits are enriched below; roughly 2.3% of the tested compounds scored in any of these assays.
SMILES,Shn3 3UTR inh,Gli-Sufu antag,697 NFkB inh,TAG inh,aSyn 5UTR inh,Jurkat NFkB inh
N#CC1=C(N)Oc2nc[nH]c(=O)c2C1c1cccs1 (stereo not drawn),7,0,17,/,18,2
COc1ccc(CCNC(=O)C2CCN(C(=O)c3ccc(Br)cc3)CC2)cc1,16,24,-8,7,31,-4
Cc1c(CC(=O)O)c(=O)oc2c(C)c(OCc3nn[nH]n3)ccc12,-19,-19,12,8,-14,-4
Cc1ccc2nc(NC(=O)c3ccccn3)sc2c1,55,78*,-126,25,111*,34
Oc1ccc(CN2CCC(Cc3ccccc3)CC2)c2cccnc12,/,67*,-154,/,105*,40
COc1cccc(/C=N/Nc2cc(-n3nc(C)cc3-c3ccccc3)ncn2)c1O,90*,41,2,/,110*,19
CCc1ccc(-n2c(O)c(C=NCCN(CC)CC)c(=O)[nH]c2=O)cc1,96*,0,/,-3,/,/
Cc1nn(-c2ccccc2Cl)c(Cl)c1/C=N/Nc1cccc(C(=O)O)c1,62,-267,-165,0,103*,-29
Cc1ccc(OCC(=O)NCCNC(=O)c2cccnc2)cc1C,11,-5,5,/,-3,5
Cc1ccc(OCCNC(=O)CNC(=O)c2ccc(C)cc2)cc1,1,-19,-1,10,14,5
Cc1ccc(NC(=O)[C@@H]2CCCN2S(=O)(=O)c2ccccc2C(F)(F)F)cc1S(=O)(=O)N1CCOCC1,16,-19,12,/,-17,7
Cc1ccc(-c2cc(C(=O)N/N=C/c3c(C)nn(-c4ccccc4)c3C)[nH]n2)cc1,49,/,/,69*,66*,/
CC(=O)Nc1ccc(NC(=O)CN(c2cccc([N+](=O)[O-])c2)S(C)(=O)=O)cc1,-7,7,-13,-12,69*,0
CCCCCCN1C=CC(=C2C(=O)c3ccccc3C2=O)C=C1,68,1,-125,-16,107*,-138
COc1ccc(COc2cc(-c3cccc(OC)c3)nc3ccc(NC(=O)c4ccc(OC)cc4)cc23)cc1,19,19,21,57*,18,31
O=C(NN=C(c1ccccc1)c1ccccn1)c1ccccc1,84*,54,-30,31,/,45
Cn1cc(CNCc2cn[nH]c2-c2ccc(F)cc2)c(-c2ccc3c(c2)OCCO3)n1,-15,2,-10,5,-14,9
CN(CCOc1ccc(Cl)c(Cl)c1)Cc1ccccc1,33,3,-4,3,5,-5
CC(C)c1cc(C(C)C)c(S(=O)(=O)N2c3ccccc3[C@@]3(Br)C[C@H]4C(=O)N[C@@H](Cc5ccccc5)C(=O)N4[C@@H]23)c(C(C)C)c1,/,-3,10,/,13,16
O=C(C(Br)=Cc1ccccc1)c1ccccc1,97*,9,/,63,/,/
CCSc1nnc(NC(=O)c2ccco2)s1,-19,-16,-32,-10,-46,9
CC(=O)N1CCc2ccc(S(=O)(=O)Nc3ccccc3Cl)cc21,0,8,6,-10,11,10
COc1ccccc1N1CCN(Cc2cc(Br)c(O)c3ncccc23)CC1,70,58*,-111,97,77*,47
Cc1ccc(S(=O)(=O)N2CCCC2CNC(=O)C(=O)NCc2ccc3c(c2)OCO3)cc1 (stereo not drawn),17,/,/,15,/,/
Cn1c(=O)oc2cc(S(=O)(=O)N3CCCC(C(=O)NC4CCCc5ccccc54)C3)ccc21 (stereo not drawn),5,1,9,15,63*,12
SMILES,Shn3 3UTR inh,Gli-Sufu antag,697 NFkB inh,TAG inh,aSyn 5UTR inh,Jurkat NFkB inh
Cc1cccc(Nc2nc(NCc3ccco3)c3ccccc3n2)c1,88*,82*,/,/,-9,/
O=C(COC(=O)c1nc(Cl)ccc1Cl)NNC(=O)c1ccccc1,-5,-7,-1,0,-8,3
O=CN(CCNc1ccccc1)c1ccccc1,-15,-7,/,8,/,/
COc1ccc(OCc2cn(CC(=O)c3ccc(O)cc3)nn2)cc1,-17,-6,/,2,/,/
CC(C)(C)c1ccc(C(=O)Nc2sc3c(c2C(=O)O)CCC3)cc1,29,4,29,19,95*,-5
CCN(C(=O)COC(=O)CNC(=O)c1cccc(C)c1)c1c(N)n(Cc2ccccc2)c(=O)[nH]c1=O,-8,3,8,3,-2,0
COc1ccc(C)cc1Nc1c2c(nc3ccccc13)CCC2,79,46,-45,/,68*,34
CC(C)(C)n1nnnc1C(c1cccs1)N1CCCC2(CCCCC2)C1 (stereo not drawn),85*,18,8,/,35,-10
Cc1ccnc(NC(=O)c2ccccc2NC(=O)c2ccc(Cl)cc2Cl)c1,11,27,-57,/,69*,41
Oc1ccc(CN2CCN(c3ccccc3)CC2)c2cccnc12,79,12,-25,/,80*,4
CC1CN(S(=O)(=O)c2ccc(C(=O)Nc3nnc(-c4ccccn4)o3)cc2)CC(C)O1 (stereo not drawn),-30,-5,7,/,-11,-4
C/C(=N\O)C(C)(C)Nc1cccc(F)c1,0,0,4,-9,12,-10
COCCCNCC(O)COc1cccc2[nH]c(C)cc12 (stereo not drawn),6,5,7,12,24,17
CCOC(=O)c1cnc(SCc2ccc(C(C)(C)C)cc2)nc1N,17,6,-33,20,-39,-3
O=C(CN1CCN(S(=O)(=O)c2ccc3c(c2)OCCO3)CC1)Nc1ccccc1Br,-3,4,/,-2,/,/
O=C(N/N=C/c1sc(N2CCOCC2)nc1-c1ccccc1)c1ccccc1Cl,-4,0,27,13,14,35
O=C(O)C(Cc1ccccc1)NC(=O)C(c1ccccc1)c1ccccc1 (stereo not drawn),-4,14,5,/,13,24
CCCCCCCCCCCCCCCC[N+](C)(C)Cc1ccc(F)cc1,?,40,/,109*,/,/
COc1ccccc1NS(=O)(=O)c1cc(NC(=O)CCNC(C)=O)ccc1N1CCCCC1,-10,-3,-12,0,5,-3
CCOc1cc(/C=C2/NC(=S)NC2=O)ccc1OCc1ccc([N+](=O)[O-])cc1,6,-13,19,-2,62*,2
CN(C)CCNc1ncnc2c1sc1nc(N3CCOCC3)c3c(c12)CC(C)(C)SC3,6,-5,5,/,72*,-5
Cn1cc(/C=C/c2cc[n+](C)cc2)c2cc(Cl)ccc21,-7,40,/,/,64*,/
COc1ccc2nc3oc(C(=O)N4CCN(c5ccccc5F)CC4)cc3cc2c1,-8,1,-12,13,-6,0
CC(C)C(=O)Nc1ccc(C(=O)NC2CCSC2=O)cc1 (stereo not drawn),-1,-4,7,/,-2,-1
O=C(CNc1ccc(F)cc1)N/N=C/c1c(O)ccc2ccccc12,92*,-1,-16,/,59,17
CC1CCN(C(=O)COC(=O)c2ccccc2NC(=O)c2ccco2)CC1,-8,-14,12,7,-73,-13
COCCCN(C(C)=O)c1nc(-c2ccccc2)cs1,-50,-80,-100,/,-146,-81
CCc1nc(SCC(=O)Nc2cc(C)on2)c2c(C)c(C)sc2n1,11,6,0,2,20,2
